This is an account of results in PubChem BioAssay (NCI).

This is part of a sample that, as a whole, favours compounds with a hit. Of some 83,000 tested, about 20% had one in any assay.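 Growth was measured after 48 h exposure to one concentration of compound in 96-well plates. Values under 10 count as active.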 A number with no mark means an inactive call. Calls of active or inactive are those of the source.

Test systems include T-47D breast; BT-549 breast; MDA-MB-435 melanoma; SW-620 colon; MCF7 breast; HCT-116 colon; HCC-2998 colon; KM12 colon.
Common to all, as to assay: NCI-60 one-dose screen, 48 h (100 = growth as untreated, 0 = no growth, -100 = all killed)
Conditions in all cases: 10 µM unless noted

In the case of `CC[N+](CCCCCCCCCC[N+](CC)(c1ccccn1)c1ccccn1)(c1ccccn1)c1ccccn1`, the growth with T-47D breast was 13.8%; in the test with BT-549 breast, 19.1%; in the test with MDA-MB-435 melanoma, -15.1% (active); in the test with SW-620 colon, 10.1%; with MCF7 breast, 7.81% (active); in the test with HCT-116 colon, 9.06% (active). The growth with HCC-2998 colon is 13.3%; with KM12 colon, 5.01% (active).
On to `Cc1ccc(C2=Nc3c(ccc4c(C)c(C)c(=O)oc34)OC2)cc1`, for which the growth was 89.8% in the test on T-47D breast; 94% with BT-549 breast; 104% in the test with MDA-MB-435 melanoma; 108% in the test on SW-620 colon; 115% with MCF7 breast; 95.5% in the test on HCT-116 colon. Moreover, the growth was 96.1% in the test on HCC-2998 colon and 97.8% with KM12 colon.
As to `C[C@H](C(=O)N[C@@H](Cc1ccc(-c2ccccc2)cc1)C(=O)NC1CC(C)(C)NC(C)(C)C1)c1ccc(-c2ccccc2)c(F)c1`, the growth in the test with T-47D breast was -37.2% (active); with BT-549 breast, -19.8% (active); in the test on MDA-MB-435 melanoma it was -90.1% (active); in the test with SW-620 colon it was -78.2% (active); in the test with MCF7 breast it was -50.9% (active); in the test with HCT-116 colon, -85.8% (active). For the same molecule, the growth in the test with HCC-2998 colon was -83% (active); with KM12 colon, -80% (active).
In the case of `O=C1/C(=C\c2coc3ccccc3c2=O)c2ccccc2N1c1c(Cl)cccc1Cl`, the growth was 30% in the test with T-47D breast; 41.1% in the test on BT-549 breast; 14.5% with MDA-MB-435 melanoma; 35% in the test with SW-620 colon; 31.6% in the test on MCF7 breast; 35.6% with HCT-116 colon. Also, the growth was 53% in the test with HCC-2998 colon and 27.1% in the test on KM12 colon.
For `O=C1Nc2ccc(Cl)cc2[C@@](C#CC2CC2)(C(F)(F)F)O1`, the growth was 70.4% in the test with T-47D breast; 117% in the test with BT-549 breast; 88% in the test on MDA-MB-435 melanoma; 107% in the test on SW-620 colon; 105% in the test on MCF7 breast; 82.9% in the test on HCT-116 colon. For the same molecule, the values for the growth with HCC-2998 colon and in the test on KM12 colon were 108% and 86.1%, respectively.
Take `C/C(=C\CCc1ccoc1)CC/C=C(\C)CCCN1CCSCC1`: the growth in the test with T-47D breast is 60.9%; in the test on BT-549 breast, 77.7%; in the test with MDA-MB-435 melanoma it was 91.1%; with SW-620 colon, 86.1%; in the test with MCF7 breast it was 43.2%; in the test with HCT-116 colon, 53.8%. Moreover, the growth was 74.6% in the test with HCC-2998 colon and 81% in the test with KM12 colon.
As to `CCCCN=C(N)c1ccc(OCCSCCOc2ccc(C(N)=NCCCC)cc2)cc1`, the growth in the test with T-47D breast was 26.3%; in the test with BT-549 breast it was -3.76% (active); in the test with MDA-MB-435 melanoma it was 35.5%; with SW-620 colon, 57.5%; in the test with MCF7 breast it was 29.1%; in the test on HCT-116 colon it was 41.5%. The growth was 59% with HCC-2998 colon and 27% with KM12 colon.
Take `COc1cc(/C=C2\CN(S(=O)(=O)c3ccc(C)cc3)C/C(=C\c3cc(CN4CCOCC4)c(O)c(OC)c3)C2=O)cc(CN2CCOCC2)c1O`: the growth was 63.9% in the test with T-47D breast; -21.8% (active) with BT-549 breast; -19.7% (active) in the test with MDA-MB-435 melanoma; 3.91% (active) in the test with SW-620 colon; 10.6% with MCF7 breast; -83.3% (active) in the test with HCT-116 colon. Besides, the growth in the test with HCC-2998 colon was -89.3% (active); with KM12 colon, -74.4% (active).
Take `O=C1/C(=C/c2ccccc2Cl)CCc2ccccc21`: the growth in the test with T-47D breast was 105%; in the test on BT-549 breast, 108%; with MDA-MB-435 melanoma, 95.4%; with SW-620 colon, 110%; in the test on MCF7 breast, 87.9%; in the test on HCT-116 colon, 99.5%. Moreover, the growth in the test on HCC-2998 colon was 102%; with KM12 colon, 108%.
For `CCOc1cc(/C=C/C(=O)CC(=O)/C=C/c2ccc(OC(=O)CNc3nc4ccc(OC)cc4s3)c(OCC)c2)ccc1OC(=O)CNc1nc2ccc(OC)cc2s1`, the growth in the test with T-47D breast is 79.7%; in the test on BT-549 breast, -1.58% (active); in the test on MDA-MB-435 melanoma, -22.2% (active); in the test on SW-620 colon it was 17.9%; in the test on MCF7 breast, 9.28% (active); in the test with HCT-116 colon, 4.31% (active). The growth was 39.6% in the test with HCC-2998 colon and 9.4% (active) in the test with KM12 colon.
Turning to `COc1cnc2c(c1)C(=O)c1c-2n(CCCn2ccnc2)c(=O)c2cc(F)ccc12`, the growth in the test with T-47D breast is -9.74% (active); in the test with BT-549 breast it was -11.2% (active); in the test on MDA-MB-435 melanoma, -60.3% (active); in the test with SW-620 colon, -45.2% (active); in the test with MCF7 breast, 0.795% (active); with HCT-116 colon, -49.9% (active). For the same molecule, the figures for the growth with HCC-2998 colon and with KM12 colon were 4.65% (active) and 0.0466% (active), respectively.
Consider `Oc1c(Cl)cc(Cl)c(Cl)c1Cc1c(O)c(Cl)cc(Cl)c1Cl`, for which the growth was 33.8% in the test on T-47D breast; 17.2% in the test with BT-549 breast; 10.4% with MDA-MB-435 melanoma; 16.7% in the test with SW-620 colon; 10.3% with MCF7 breast; 3.93% (active) with HCT-116 colon. Moreover, the growth in the test with HCC-2998 colon is 7.48% (active); in the test with KM12 colon, 8.09% (active).
Consider `CCOc1cc(/C=C/C(=O)CC(=O)/C=C/c2ccc(OC(=O)CNCCN(CC)CC)c(OCC)c2)ccc1OC(=O)CNCCN(CC)CC`, for which the growth in the test with T-47D breast was 36.9%; in the test with BT-549 breast it was -77.2% (active); in the test with MDA-MB-435 melanoma, -21.6% (active); in the test with SW-620 colon it was -58.1% (active); in the test on MCF7 breast, 7.36% (active); in the test on HCT-116 colon, -84.7% (active). Also, the values for the growth in the test on HCC-2998 colon and in the test with KM12 colon were -71.2% (active) and -60.2% (active), respectively.
As to `Nc1ccc2c(c1Br)Cc1ccccc1-2`, the growth is 87.8% with T-47D breast; 89% in the test with BT-549 breast; 110% in the test on MDA-MB-435 melanoma; 98.1% with SW-620 colon; 51% with MCF7 breast; 98.2% with HCT-116 colon. The results for the growth with HCC-2998 colon and with KM12 colon were 99.1% and 103%, respectively.
In the case of `O=C(COc1ccc(/C=C2\Oc3ccc4ccccc4c3C2=O)cc1)c1ccc(Cl)cc1`, the growth with T-47D breast is 79.4%; in the test with BT-549 breast, 24.7%; with MDA-MB-435 melanoma, 101%; with SW-620 colon, 103%; with MCF7 breast, 58.5%; in the test with HCT-116 colon, 96.7%. Besides, the growth in the test with HCC-2998 colon is 134%; in the test on KM12 colon, 99.5%.
